Bioassay records (PubChem BioAssay)
Insulin prom up: MIN6 insulin promoter up-regulation. MIN6 insulin promoter-GFP reporter, high-content imaging; active compounds read high. z-score at 5 µM. hit rate 0.3% among 190,000. AID 1625;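 active = z-score above 3 at 5 µM with at least 500 cells counted in the well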
INS promoter inh: TRM-6 insulin promoter activity inhibition; TRM-6 cells (human fetal islet line), insulin promoter-eGFP reporter, imaging; reporter expression induced with tamoxifen; inhibition, % at 2 µM; hit rate 0.9% among 130,000;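 active = inhibition above the mean plus 3 SD, with well images judged a real hit on visual review, cut at about 60% in these data, passing the limit was not always enough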
WT yeast gro inh: growth inhibition of WT yeast, mitochondrial fusion screen | AID 1362 | inhibition, % at 10 µM | hit rate 2.1% among 190,000 | mitochondrial fusion phenotypic screen, WT strain; in the data active = inhibition above about 58%; tested in S. cerevisiae
Autophagy HCS: modulators of autophagy. hit rate 0.98% among 190,000. MEF GFP-LC3 puncta imaging; test concentration mostly 10 µM. AID 463193. calls only at 10 µM (by protocol);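 active = percentage of spot-positive cells more than 3 SD above its plate mean, without a fluorescence outlier flag or 80% toxicity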
Lmaj promast: inhibitors of Leishmania major promastigote growth; inhibition, % at 10 µM; Leishmania major promastigotes, resazurin fluorescence viability; hit rate 9% among 200,000; in the data active = inhibition above about 50%;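 note: promastigotes grown with compound for 44 hours at 28 °C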
Of the large screens only hits and unclear results are named; the others gave an inactive call; ! = not active in a repeat. Hits are enriched below; roughly 11% of the tested compounds scored in any of these assays.

COc1ccc(NC(=O)CC2SC(=NCC3CCCO3)NC2=O)cc1 (stereo not given)	none (no result: Insulin prom up)
O=C(/C=C/c1cccc(Cl)c1)Nc1ncccn1	none (no result: INS promoter inh)
Cc1cc(N2CCCCC2)nc(N)n1	Lmaj promast 52
Cn1c(=O)c2c(nc(NCc3ccc4c(c3)OCO4)n2C)n(C)c1=O	none
COc1cc(C(=O)Oc2cccc(C)c2)cc(OC)c1OC	none
COc1ccc(-c2cc(-c3ccc(C)cc3)nc(SCc3nnc(-c4ccccc4)o3)c2C#N)cc1OC	none
CCCC(=O)NC(c1ccco1)c1c(O)ccc2ccccc12 (stereo not given)	Lmaj promast 57
CCNc1nc(NCc2ccccc2)nc(SCC(=O)Nc2ccccc2)n1	none (no result: INS promoter inh)
COc1ccc(S(=O)(=O)N2CCCCCC2)cc1NC(=O)Cc1cc(OC)c(OC)c(OC)c1	Lmaj promast 100
Cc1c(C(=O)NCC2COc3ccccc3O2)oc2ccc(S(=O)(=O)N3CCOCC3)cc12 (stereo not given)	none
COc1ccccc1C(=O)Nc1nc2cc3c(cc2s1)OCO3	none (no result: INS promoter inh, WT yeast gro inh, Autophagy HCS, Lmaj promast)
COc1ccc(OC)c(C2C3CN(C(C)C)CC=C3C(C#N)=C(N)C2(C#N)C#N)c1 (stereo not given)	Insulin prom up 17, Autophagy HCS active
Cc1cccc(-n2cnc(C(=O)N/N=C\c3ccc(Br)cc3)c2)n1	Lmaj promast 99 (no result: Insulin prom up)
O=C(OCC(=O)N1CCc2ccccc21)c1cccc(S(=O)(=O)N2CCCc3ccccc32)c1	Lmaj promast 97.9
O=C(CSc1ncn[nH]1)Nc1nc(-c2ccccc2)cs1	Lmaj promast 93
C/C(CC(=O)Nc1cc(Cl)ccc1Cl)=N\NC(=O)c1ccccc1Br	none (no result: INS promoter inh)
CCCC(=O)Nc1nnc(COC)s1	INS promoter inh 89.5
O=C(Nc1cccc(Cl)c1N1CCCC1)c1ccc([N+](=O)[O-])o1	Lmaj promast 87
O=C(CC1C(=O)NCCN1C(=O)Nc1ccccc1)Nc1ccc(F)cc1 (stereo not given)	none (no result: INS promoter inh, WT yeast gro inh, Autophagy HCS, Lmaj promast)
CN(C)S(=O)(=O)c1ccc(NC(=O)COC(=O)C2CC3CCCC(C2)C3=O)cc1 (stereo not given)	none
CCOC(=O)c1sc(NC(=O)c2cccc(S(=O)(=O)N3c4ccccc4CC3C)c2)cc1C (stereo not given)	Lmaj promast 62
O=C(NC1=NCCS1)c1cc(-c2cccc(Br)c2)nc2ccccc12	WT yeast gro inh 80
Cc1cc(Br)ccc1OCCCCN1CCCCC1	Lmaj promast 100 (no result: INS promoter inh)
CCCCOC(=O)Nc1ccc(C)c(Cl)c1	none
c1ccc(-c2ccc(C(c3ccccc3)n3ccnc3)cc2)cc1 (stereo not given)	WT yeast gro inh 73!, Lmaj promast 98
C=CCn1c(SCc2c(C(=O)OC)sc(N)c2C(=O)OC)nnc1-c1ccc(Br)cc1	Lmaj promast 99
O=c1c2[nH]c3ccc(F)cc3c2nc2n1CCCS2	none (no result: INS promoter inh)
CCOC(=O)/C(C#N)=C/Nc1ccsc1C(C)=O	none (no result: INS promoter inh, WT yeast gro inh, Autophagy HCS, Lmaj promast)
Cc1ccc(C(=O)c2ccccc2C(=O)OCC(=O)NCC2CCCO2)cc1 (stereo not given)	none (no result: Insulin prom up, INS promoter inh)
CC(C)Cn1c(-c2csc3ccccc23)n[nH]c1=S	none
CC(c1ccccc1)N1CCn2c(nc3cc(NC(=O)NC4CCCCC4)ccc32)C1 (stereo not given)	none
COc1ccc(CNC(=O)[C@H](C)[C@@H]2C[C@@]2(C)[C@@H](NC(=O)OCc2ccccc2)c2ccccc2)cc1OC	WT yeast gro inh 69
Cc1cc(NC(=O)/C(C#N)=C/c2ccc(-c3ccc(SC(F)F)cc3)o2)n(-c2ccccc2)n1	Insulin prom up 3.4, Autophagy HCS active
O=C(NCCCN1CCCCC1)C1(S(=O)(=O)c2ccc(Cl)cc2)CC1	none (no result: Insulin prom up, INS promoter inh, Autophagy HCS)
COc1cc(NC(=O)CN(C)Cc2ccc(OC(F)F)cc2)c(C)cc1[N+](=O)[O-]	none (no result: INS promoter inh)
CCn1c(SCC(=O)c2ccc(NC(C)=O)c(OC)c2)nnc1-c1ccc(NS(C)(=O)=O)cc1	Lmaj promast 64
CCN(CC)CCNC(=O)C12CC3CC(C)(CC(C)(C3)C1)C2	Lmaj promast 94 (no result: Insulin prom up)
O=C(NCc1ccco1)/C(=C\c1cccnc1)NC(=O)c1ccccc1F	Lmaj promast 53
S=C1NCCOCCOCCOCCNC(=S)N2CCOCCOCCN1CCOCCOCC2	none
CC(OCCN1CCCC1)(c1ccc(F)cc1)c1ccc(F)cc1	Lmaj promast 100
Cc1ccc(S(=O)(=O)N2CCC(=O)N(C(COCc3cccc(C)c3)Cc3ccccc3)CC2)cc1 (stereo not given)	none
COc1ccccc1C(=O)Oc1cc(N)n(S(=O)(=O)c2ccc(C)cc2)n1	INS promoter inh 78.6
CC1CCCN(CC(=O)Nc2ccc(S(=O)(=O)N3CCCCCC3)cc2)C1 (stereo not given)	Lmaj promast 84 (no result: INS promoter inh)
CC1Cc2ccccc2N1CC(=O)NCc1ccc2c(c1)OCO2 (stereo not given)	none (no result: INS promoter inh)
O=c1[nH]cnc2sc3c(c12)CCC3	none (no result: INS promoter inh, WT yeast gro inh, Autophagy HCS, Lmaj promast)
COc1ccc(/C=N/Nc2nc(Nc3ccccc3)nc(N3CCCCC3)n2)c(OC)c1	Lmaj promast 100
Cn1nc(C(F)(F)F)c(-c2ccc(Br)cc2)c1NC(=O)c1nccnc1C(=O)O	none (no result: INS promoter inh, WT yeast gro inh, Autophagy HCS, Lmaj promast)
CCOc1ccccc1NC(=S)NCCc1ccccc1	WT yeast gro inh 74 (no result: INS promoter inh)
COc1ccc(C2C=C(c3ccccc3)Nc3nnnn32)cc1 (stereo not given)	none (no result: INS promoter inh)
COCCCNC(=O)C1CCCN(S(=O)(=O)c2ccc(C)cc2)C1 (stereo not given)	none
Fc1ccc(NC(=S)NCc2cccnc2)cc1	none (no result: INS promoter inh)
Cc1cc(Cl)ccc1Oc1ncc(CN2CCN(c3ccccc3)CC2)s1	WT yeast gro inh 63.6 (no result: INS promoter inh)
N#Cc1nccnc1N1CCN(C(=O)Nc2ccccc2)CC1	none (no result: INS promoter inh, WT yeast gro inh, Autophagy HCS, Lmaj promast)
COc1ccc(C(=O)c2nccc3ccccc23)cc1	none (no result: INS promoter inh)
COC(=O)N/N=C(\C)c1ccc2ccccc2c1OC(F)F	Lmaj promast 56
CCCCCCNC(=O)c1ccc(Br)o1	none
c1ccc(-c2ccc(OCCCNC3CCCC3)cc2)cc1	Lmaj promast 100 (no result: INS promoter inh)
OCCCCNCc1ccc(OCc2ccc(Cl)cc2)cc1	Lmaj promast 100 (no result: INS promoter inh)
Fc1ccc2c(c1)C1C=CCC1C(c1cc3c(cc1Br)OCO3)N2 (stereo not given)	none (no result: INS promoter inh)
Cc1cc(C)c(C#N)c(N2CCN(CCOc3ccc(Cl)cc3)CC2)n1	WT yeast gro inh 65
Cc1nn(C)cc1/C=C(/C#N)C(N)=O	none
S=C(Nc1ccc(Br)cc1)N1CCN(C2CCCCC2)CC1	Lmaj promast 88
Cc1ccc(Cn2nnc3c(=O)n(CC(=O)N4CCCc5ccccc54)cnc32)cc1	none
OC1(c2ccc(Br)cc2)CCNCC1	Lmaj promast 84.4 (no result: Insulin prom up)
CCN1CCC(CNCc2cn(-c3ccc(OC)cc3)nc2-c2ccccc2Cl)C1 (stereo not given)	Lmaj promast 101 (no result: INS promoter inh)
O=C(c1cc2ccccc2o1)N1CCC(N2CCC(C(=O)N3CCCC3)CC2)CC1	Lmaj promast 50 (no result: INS promoter inh)
CCC(CC)C(=O)Nc1nc(-c2ccc3c(c2)CCN3C(=O)C2CC2)c(C)s1	none (no result: Insulin prom up)
COc1ccc(/C(C)=N/Nc2nc3ccccc3n3cnnc23)cc1OC	none (no result: INS promoter inh, WT yeast gro inh, Autophagy HCS, Lmaj promast)
O=[N+]([O-])c1cc(C(F)(F)F)ccc1NCCNC(=S)Nc1ccc(Cl)cc1	Lmaj promast 101
C=CCNC(=O)CSc1nnc(-c2ccccc2Br)n1-c1cccc(C(F)(F)F)c1	Lmaj promast 79 (no result: Insulin prom up)
C/C(=N/Nc1nc(-c2ccccc2)cc(-c2ccc(F)cc2)n1)c1cccc(N)c1	WT yeast gro inh 68 (no result: INS promoter inh)
COc1ccc(/C=N/Nc2nc(N3CCCCC3)nc(N3CCCCC3)n2)cc1[N+](=O)[O-]	Lmaj promast 96
CC(=O)NC1=C(NC2CCS(=O)(=O)C2)C(=O)c2ccccc2C1=O (stereo not given)	none (no result: INS promoter inh)
COc1cc(/C=N/n2nnnc2Nc2ccccc2)cc(OC)c1OC	none (no result: Insulin prom up)
